Bioassay records as filed in PubChem BioAssay.
Vif-APOBEC3G blk – blocks the Vif interaction with human APOBEC3G. HeLa A3G-eYFP + Vif (tagged APOBEC3G with the HIV-1 protein that degrades it), YFP fluorescence, overnight. Potency, µM (doses to about 46.1 µM), without a hit: at the top dose activity, negative = active, hits mostly inhibitors. Q9HC16. 410,000 compounds, 0.076% hits; also: potency is read from the fitted curve at half-maximal effect; % is scaled to controls: 0 for no effect and ±100 for the full control effect; nearly all actives have a fitted effect of over 60% in size
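HeLa cells stably expressing Vif and C-terminally eYFP-tagged A3G, seeded overnight at 37 deg C, then exposed to compound by pintool overnight at 37 deg C. Rise in yellow fluorescence (Ex 488/Em 500-530, Acumen) marks blocked Vif-driven A3G degradation.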
PTAP TSG101 blk – blocks PTAP/TSG101 interaction to inhibit HIV-1 budding; AID 493005; Fluorescence polarization, FITC-PTAP peptide / Tsg101 binding; Q99816; 340,000 tested, under 10 active; Potency, µM (highest dose often 115 µM), without a hit: at the top dose activity change, negative = inhibition, usual class: inhibitors; active = well fitted inhibition curve with a large enough effect in the main read-out, with a control signal flat, not every such curve was filed as active; inconclusive = small, poorly fitted or top-dose-only effect, or effect the other way, or a change in a side signal; inactive = no such curve, though single readings can be large or run the other way; also: potency is read from the fitted curve at half-maximal effect; % of control where 0% means no effect
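Tsg101 binding domain (10 uM final) was mixed with compound and a FITC-labeled PTAP peptide (50 nM final) in HEPES pH 7.5 buffer with NaCl, Tween 20, EDTA and TCEP; fluorescence polarization was read after 20 min at r.t.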
pAkt inh – inhibitors of Akt phosphorylation | AID 651550 | activity change, % for hits at 50 µM | Neuro2A IGF-stimulated pAkt S473 HTRF, 20 min; hits give low values | 360,000 compounds, 0.32% hits; in the data active = activity change below about -80%; inconclusive = mostly about -51% to -80%; also: % is scaled to controls: 0 for no effect and ±100 for the full control effect
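Neuro2A cells in DMEM with 0.5% FBS, overnight at 37 deg C, given compound at single 50 µM final, then IGF (6 nM final) for 20 min at 37 deg C. Lysed; phospho-Akt Ser473 by HTRF after 24 h, 665/615 ratio.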
Vif-A3F inh – blocks the Vif interaction with APOBEC3F; AID 602313; HeLa A3F-eYFP + Vif (tagged APOBEC3F with the HIV-1 protein that degrades it), YFP fluorescence increase; 390,000 compounds, 0.2% hits; Potency, µM (titrated, usually from 46.1 µM), for the others: at the highest dose activity, negative = active; also: potency is read from the fitted curve at half-maximal effect; % of control where 0% means no effect; nearly all actives have a fitted effect of over 65% in size
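HeLa cells stably expressing A3F-eYFP plus Vif, plated and incubated overnight at 37 deg C, then exposed to compounds overnight at 37 deg C. Blocked degradation read as raised yellow fluorescence (Ex 488/Em 500-530).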
S-ASM inh – inhibitors of human secretory acid sphingomyelinase; Potency, µM (top dose mostly 57.5 µM), for the others: at the top dose activity change, negative = inhibition, most hits filed as inhibitors; placental ASM, HMU-PC fluorogenic substrate, 60 min; 340,000 compounds, 0.006% hits; P17405; also: potency is read from the fitted curve at half-maximal effect
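qHTS format. ASM enzyme prepared from human placenta hydrolyses the fluorogenic substrate HMU-PC0 (9 uM final) over 60 min at 37 °C after a 10 min compound preincubation.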
12-LOX inh – blocks human arachidonate 12S-lipoxygenase | AID 1671190 | P18054 | 580,000 compounds, 1.1% hits | purified 12hLO, xylenol orange hydroperoxide absorbance | Potency, µM (series often up to 108 µM), for the others: at the top dose activity change, negative = inhibition, hits mostly inhibitors; also: potency is read from the fitted curve at half-maximal effect; % is scaled to controls: 0 for no effect and ±100 for the full control effect
Target sequence (P18054 whole entry, looked up): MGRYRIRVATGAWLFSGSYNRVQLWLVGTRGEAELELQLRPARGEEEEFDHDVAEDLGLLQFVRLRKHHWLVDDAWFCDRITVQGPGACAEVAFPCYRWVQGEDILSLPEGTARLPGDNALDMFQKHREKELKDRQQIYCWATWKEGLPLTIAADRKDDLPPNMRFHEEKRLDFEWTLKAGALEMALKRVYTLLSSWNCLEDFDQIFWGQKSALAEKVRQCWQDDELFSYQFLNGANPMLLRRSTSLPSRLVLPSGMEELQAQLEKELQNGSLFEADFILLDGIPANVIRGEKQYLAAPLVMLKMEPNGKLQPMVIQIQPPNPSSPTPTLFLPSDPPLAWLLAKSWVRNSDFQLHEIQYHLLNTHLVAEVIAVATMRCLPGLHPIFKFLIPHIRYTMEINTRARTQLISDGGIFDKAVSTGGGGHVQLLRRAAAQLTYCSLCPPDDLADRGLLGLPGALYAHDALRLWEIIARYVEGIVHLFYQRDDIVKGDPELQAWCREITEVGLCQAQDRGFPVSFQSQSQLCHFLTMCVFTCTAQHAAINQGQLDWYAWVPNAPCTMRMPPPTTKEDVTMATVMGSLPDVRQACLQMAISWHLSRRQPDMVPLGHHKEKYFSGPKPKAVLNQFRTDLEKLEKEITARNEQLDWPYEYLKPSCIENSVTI
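Hydroperoxide product was detected by ferrous iron/xylenol orange as the 573 to 405 nm absorbance ratio. Arachidonic acid at 40 uM (final) was turned over for 30 min at room temperature by 150 nM human 12hLO, pH 7.0 Hepes buffer, after 15 min compound preincubation.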
* marks the source's active call; other numbers are inactive results; i = inactive; ? = inconclusive; / = not tested or not shown; [ ] = dose if it differs, or a comment. Shown are actives, neighbours in structure and some others; about 1.4% of the full set was active somewhere. Unless noted, calls follow the shape of the dose curve; as a rule, active = well fitted curve in the direction sought with a large enough effect; inconclusive = small, poorly fitted or top-dose-only effect, or another doubt; inactive = no such curve, though single readings can be large; an effect the other way counts as inactive or inconclusive.

SMILES	Vif-APOBEC3G blk	PTAP TSG101 blk	pAkt inh	Vif-A3F inh	S-ASM inh	12-LOX inh
CN(C)CCCNC(=O)C1CCCN(c2ncnc3nc[nH]c23)C1 (stereo unspecified)	/	/	/	/	/	2%
O=C(c1ccc(Cl)cc1)N1CC2(CCN(CC3CC3)C2)Cc2ccccc21 (stereo unspecified)	/	/	/	/	/	11%[6.33 µM]
N#CCCn1cc(-c2csc(NC3CC3)n2)c2ccccc21	/	/	/	/	/	14µM*
COc1ccc2[nH]c(=O)c(CN(Cc3ccco3)C(c3nnnn3Cc3ccccc3)C(C)C)cc2c1 (stereo unspecified)	1%	2%	-105%*	4%	9%	-11%
O=C(CN1C2CCC1CC(NC(=O)Nc1ccccc1)C2)NCc1ccco1 (stereo unspecified)	0%	-11%	-107%*	-3%	4%	-7%
Cc1cccc(NNC(=O)C(=O)NNc2cccc(C)c2)c1	-18%	-2%	i	5%	0%	1.4µM*
COC(=O)c1sc2ccccc2c1C(=O)OC	-5%	/	i	-8%	-1%	4%
CN(C)CCNc1ccc2nnn3c4ccc(O)cc4c(=O)c1c23	-11%	-2%	i	?	-3%	3%
Cc1cc(SCC(=O)c2ccc(Cl)cc2)nc(=O)[nH]1	-6%	1%	i	-13%	13%	20µM*
Oc1sc(C=Nc2ccc(F)cc2)c2ccccc12	?	?	i	2.8µM*	-21%	-13%
CC(C)(C)c1noc(Cn2cnc3ccc(Cl)cc3c2=O)n1	/	/	/	/	/	-16%
CC(=O)c1cccc(OCc2cccc(C(N)=O)c2)c1	/	/	/	/	/	16%
Cc1ccc(C2CC2C(=O)NNC(=S)Nc2ccc(Cl)cc2)cc1 (stereo unspecified)	-1%	-4%	/	4%	-10%	45µM*
Cc1cccc(N(C)C(=O)Cn2cccc2-c2nc(-c3ccccc3)no2)c1	/	/	/	/	/	12%
O=C(/C=C/c1ccc(Cl)c(Cl)c1)NC1CCC(O)CC1 (stereo unspecified)	/	/	/	/	/	1%
CC(OC(=O)c1ccc(CO)cc1)C(=O)c1c[nH]c2ccccc12 (stereo unspecified)	/	/	/	/	/	4%
CC(C)(C)N=Cc1cc(Br)ccc1O	/	/	/	/	/	56µM*
CCOc1cccc(-c2cc(C(=O)O)c3ccc(C)c(C)c3n2)c1	/	/	/	/	/	40µM*
CCCSC1=N/C(=C\c2ccc([N+](=O)[O-])o2)C(=O)S1	0%	0%	i	-40%	-9%	40µM*
c1ccc(OCCN2CCC(c3nc4ccccc4s3)CC2)cc1	/	/	/	/	/	5µM*
O=C1/C(=C/c2ccc([N+](=O)[O-])cc2)C=C(c2ccccc2)N1c1ccccc1	-2%	-2%	i	-6%	7%	-14%
N#C/C(=C/c1ccc(OC(F)(F)F)cc1)c1nc2ccccc2[nH]1	/	/	/	/	/	18%
C=CCOC(=O)C1=C(C)N=C2SC=C(CC(=O)NC3CC3)N2C1c1cccc(OC)c1OC (stereo unspecified)	/	/	/	/	/	41%
Cc1cnc(C(=O)Nc2cccc3cccnc23)cn1	-7%	-6%	-109%*	-3%	5%	-4%
O=C(NC(=S)NCc1ccccc1Cl)c1cccs1	-3%	-1%	i	1%	-10%	16µM*
SMILES	Vif-APOBEC3G blk	PTAP TSG101 blk	pAkt inh	Vif-A3F inh	S-ASM inh	12-LOX inh
COCC(=O)Nc1ccc([C@@H](O)[C@H]2COCC(=O)N2)cc1	/	/	/	/	/	49%[176 µM]
Cc1cc(C)c2nc(C)cc(C(=O)O)c2c1	/	/	/	/	/	-18%
S=c1nc(-c2ccccc2Cl)[nH][nH]1	0%	1%	i	-25%	2%	16µM*
COC(=O)[C@@]1(C)[C@H]2C(=O)N(Cc3ccccc3)C(=O)[C@H]2[C@H]2CN=C(SCc3ccc(C)cc3)N21	0%	-2%	i	4%	-1%	40µM*
CCOC(=O)c1c(NC(=O)Cn2nnc(-c3ccc(Cl)cc3)n2)sc(CC)c1C	-8%	0%	/	-4%	-7%	0%
Cc1ccc(NC(=S)N/N=C2\CC(C)(C)Oc3ccc(O)cc32)cc1	2%	1%	i	1%	6%	?
Clc1ccc(Cn2c(/C=C/c3ccco3)nc3ccccc32)cc1	-13%	1%	i	-2%	79%	18µM*
CCN(CC)C(=O)c1sc2nc(-c3cccs3)cc(-c3cccs3)c2c1N	-27%	?	i	?	45%	40µM*
COc1ccc(OC)c(/C(O)=C/C(=O)C(=O)Nc2cc(C)ccc2OC)c1	-6%	1%	i	4%	-1%	-1%
Cc1cc(/C=C2\SC(=S)NC2=O)c(C)n1-c1ccc(O)cc1	-15%	4%	i	?	-18%	28µM*
CC1(COc2ccccc2)COc2ccc(C(=O)NCCc3ccccc3)cc2N1 (stereo unspecified)	/	/	/	/	/	1%[176 µM]
CC(C)C(C)NC(=O)CSc1ccc2ccccc2n1 (stereo unspecified)	/	/	/	/	/	21%
O=C(Nc1nnc(COc2ccc(Cl)cc2)s1)c1ccco1	4%	-1%	i	-13%	-3%	45µM*
CSc1sc(C)cc1C=O	1%	-5%	i	10%	0%	-15%
COc1cc(C(=O)Nc2ccc3oc(C)nc3c2)cc(OC)c1OC	/	/	/	/	/	-2%
CCOc1ccc(CCNS(=O)(=O)c2cnc[nH]2)cc1OCC	2%	0%	-132%*	-2%	6%	4%
Cc1cc(Cl)ccc1OCCCc1n[nH]c(=S)n1Cc1ccccc1	/	/	/	/	/	16µM*
COc1ccc(-n2c(-c3ccco3)n[nH]c2=S)cc1	4%	-11%	i	1%	4%	?
Cn1cc(CN[C@H]2[C@H](O)[C@H](O)C[C@@H]2c2cccnc2)c2ccccc21	/	/	/	/	/	45µM*
COc1ccc(S(=O)(=O)Nc2ccc(C)n(CC(=O)Nc3ccccc3)c2=O)cc1	/	/	/	/	/	0%
